Source: PubChem BioAssay (NCATS)
Results filed as inconclusive are left out. Entries that show only a call come without a potency. The source made the active and inactive calls. Calls follow the shape of the dose curve; as a rule, active = well fitted curve in the direction sought with a large enough effect; inconclusive = small, poorly fitted or top-dose-only effect, or another doubt; inactive = no such curve, though single readings can be large; an effect the other way counts as inactive or inconclusive.

Experiments:
[1] = qHTS assay for measurement of the activity of small molecule inhibitors on Zika virus induced Caspase-3 activity in human iPSC derived neural progenitor cells (hNPCs) (AID 1224857); settings: hNPCs ZIKV-induced caspase-3/7, Caspase-Glo luminescence, 6 h; series mostly up to 45.7 µM; also: nearly all actives have a fitted effect of over 65% in size
Summary of the method: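 hNPCs seeded 350 cells/well, cultured 16–20 h; compounds added 1 h before ZIKV (2 FFU/cell), 37 C 6 h. Caspase-Glo 3/7 luminescence after 30 min RT; % inhibition from induction scaled to uninfected (0%) and infected (100%) wells.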

[2] = qHTS assay for measurement of the activity of small molecule inhibitors on Zika virus induced Caspase-3 activity in human astrocytoma cells (AID 1224859); settings: SNB-19 ZIKV-induced caspase-3/7, luminescence, 6 h; series mostly up to 45.7 µM
Summary of the method: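 Luminescence read-out (Caspase-Glo 3/7, 30 min RT) of caspase activity in SNB-19 cells infected 6 h with ZIKV, 2 FFU/cell, after 1 h compound pretreatment; % inhibition from induction normalised to uninfected (0%) and infected (100%) wells.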

[3] = qHTS assay to identify small molecule inhibitors of chordoma cells - UCH-1 (AID 1259355); settings: UCH-1 chordoma viability, CellTiter-Glo, 48 h, combination, with auranofin plus four topoisomerase inhibitors; series mostly up to 46.1 µM; also: nearly all actives have a fitted effect of over 55% in size; also: potency is read from the fitted curve at half-maximal effect
Summary of the method: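 A 48hr growth-inhibition format: each drug tested at 15 concentrations together with added auranofin, camptothecin, doxorubicin, rubitecan and topotecan, with cell viability quantified as CellTiter-Glo luminescence.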

[4] = qHTS assay to identify small molecule inhibitors of chordoma cells - UCH-2 (AID 1259356); settings: UCH-2 chordoma viability, CellTiter-Glo ATP luminescence, 48 h; series mostly up to 46.1 µM

| SMILES | outcome [1] | outcome [2] | Potency [3] | Potency [4] |
| --- | --- | --- | --- | --- |
| CCN(CC)CCOc1ccc(C(O)(Cc2ccc(Cl)cc2)c2ccc(C)cc2)cc1 (stereo not given) | inactive | inactive | inactive |  |
| COc1cccc2c1C(=O)c1c(O)c3c(c(O)c1C2=O)C[C@@](O)(C(C)=O)C[C@@H]3O[C@H]1C[C@H](N)[C@H](O)[C@H](C)O1 | inactive | inactive | 1.78 µM (active) |  |
| NC(=O)c1cc[n+](CC2=C(C(=O)[O-])N3C(=O)[C@@H](NC(=O)Cc4cccs4)[C@H]3SC2)cc1 | inactive | inactive | inactive | inactive |
| CC(=O)N/N=C/c1ccc([N+](=O)[O-])o1 | inactive | inactive | inactive |  |
| COC(=O)CCc1ccc(OCC(O)CNC(C)C)cc1 (stereo not given) | inactive | inactive |  |  |
| CCN(CC)CCNC(=O)COc1ccc(Cl)cc1 | inactive | inactive | inactive | inactive |
| Cc1nc2n(c(=O)c1CCN1CCC(c3noc4cc(F)ccc34)CC1)CCC[C@H]2O | inactive | inactive |  |  |
| CCCCS(=O)(=O)N[C@@H](Cc1ccc(OCCCCC2CCNCC2)cc1)C(=O)O | inactive | inactive |  |  |
| CNC(=O)CN(CCN(CCN(CC(=O)[O-])CC(=O)NC)CC(=O)[O-])CC(=O)[O-].O.[Gd+3] | inactive | inactive |  |  |
| OC[C@@H](O)[C@@H](O[C@@H]1O[C@H](CO)[C@H](O)[C@H](O)[C@H]1O)[C@H](O)[C@@H](O)CO | inactive | inactive | inactive | inactive |
| Cc1onc(-c2c(Cl)cccc2Cl)c1C(=O)N[C@@H]1C(=O)N2[C@@H]1SC(C)(C)[C@@H]2C(=O)O | inactive | inactive |  |  |
| Cc1ccc(O)c2ncccc12 | inactive | inactive | inactive | inactive |
| CCOC(=O)n1ccn(C)c1=S | inactive | inactive | inactive | inactive |
| CNCCC(Oc1ccccc1C)c1ccccc1 (stereo not given) | inactive | inactive | inactive |  |
| NC(CO)(CO)CO | inactive | inactive | inactive | inactive |
| CN(C)CC/C=C1/c2ccccc2COc2ccc(CC(=O)O)cc21 | inactive | inactive | inactive |  |
| OC[C@H]1O[C@H](O[C@]2(CCl)O[C@H](CCl)[C@@H](O)[C@@H]2O)[C@H](O)[C@@H](O)[C@H]1Cl | inactive | inactive |  |  |
| Cc1cc2c(cc1CC(=O)c1sccc1S(=O)(=O)Nc1onc(C)c1Cl)OCO2 | inactive | inactive |  |  |

| SMILES | outcome [1] | outcome [2] | Potency [3] | Potency [4] |
| --- | --- | --- | --- | --- |
| CCCCCCC[N+](CC)(CC)CCCCc1ccc(Cl)cc1 | inactive | inactive | inactive |  |
| CCCCCCCCCCCCCCCC[N+](C)(C)CC | inactive | inactive | inactive |  |
| CCCCOc1ccc(C(=O)CCN2CCCCC2)cc1 | inactive | inactive | inactive |  |
| Cc1ccccc1C(=O)Nc1ccc(C(=O)N2CCCC(N(C)C)c3ccccc32)cc1 (stereo not given) | inactive | inactive |  |  |
| Cc1cc(N)c2cc(NC(=O)Nc3ccc4nc(C)cc(N)c4c3)ccc2n1 | inactive | inactive | inactive | inactive |
| Cc1ccc(Nc2c(F)cccc2Cl)c(CC(=O)O)c1 | inactive | inactive |  |  |
| COc1cc(C(=S)N2CCOCC2)cc(OC)c1OC | inactive | inactive | inactive | inactive |
| C[n+]1c2cc(N)ccc2cc2ccc(N)cc21 (tested in a mixture with another compound) | inactive | inactive | 15.8 µM (active) |  |
| COC(=O)C1=C(C)NC(C)=C(C(=O)O[C@@H]2CCCN(Cc3ccccc3)C2)[C@@H]1c1cccc([N+](=O)[O-])c1 | inactive | inactive |  |  |
| COc1ccc(CCN2CCC(Nc3nc4ccccc4n3Cc3ccc(F)cc3)CC2)cc1 | inactive | inactive | 31.6 µM (active) |  |
| c1ccc(OCc2ccc(CCCN3CCOCC3)cc2)cc1 | inactive | inactive | inactive | inactive |
| CN1C2CCC1CC(OC(=O)c1c[nH]c3ccccc13)C2 (stereo not given) | inactive | inactive | inactive |  |
| O=c1[nH]c(=O)n([C@H]2C[C@H](O)[C@@H](CO)O2)cc1C(F)(F)F | inactive | inactive | inactive | inactive |
| CCOC(=O)COc1ccc2c(C)c(CCN(CC)CC)c(=O)oc2c1Cl | inactive | inactive | inactive |  |
| COc1cc(NS(C)(=O)=O)ccc1Nc1c2ccccc2nc2ccccc12 | inactive | inactive | 28.2 µM (active) |  |
| CC(C)(C)NC(=O)[C@@H]1CN(Cc2cccnc2)CCN1C[C@@H](O)C[C@@H](Cc1ccccc1)C(=O)N[C@H]1c2ccccc2C[C@H]1O | inactive | inactive |  |  |
| CCCCc1nc(Cl)c(CO)n1Cc1ccc(-c2ccccc2-c2nn[nH]n2)cc1 | inactive | inactive | inactive | inactive |
